High-throughput results from PubChem.
Sampled rows, rich in hits. Any-hit rate of the full collection: about 6.5%.
FMDV antiviral: blocks foot and mouth disease virus; FMDV antiviral cell-based qHTS; Potency, µM (highest dose often 57.9 µM), actives largely listed as inhibitors; 410,000 compounds, 1.2% hits; calls by dose curve; tested in HEK293T cells; note: read-out not given here; nearly all actives have a fitted effect of over 45% in size
VACV mCherry inh: vaccinia inhibition (mCherry reporter); Vaccinia virus mCherry reporter infection, fluorescence; Potency, µM (doses to about 36.5 µM), actives largely listed as inhibitors; 310,000 compounds, 0.63% hits; AID 720579; calls by dose curve; tested in A549 cells; note: nearly all actives have a fitted effect of over 35% in size
HCMV antiviral: blocks human cytomegalovirus replication. HFF cells, HCMV-luciferase reporter, 72 h; active compounds read low. AID 1259415. activity change, negative = inhibition, % at 57.5 µM. 410,000 compounds, 4.5% hits; in the data active = activity change below about -60%; inconclusive = no clear call, values can overlap the other calls; inactive = above about -39%
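Human foreskin fibroblasts infected with luciferase-reporter HCMV at MOI 1 PFU/cell, compounds at two doses. Luciferase measured 72 h post infection; normalized to buffer-only basal and Salinomycin (10uM) controls.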
Vaccinia Venus: vaccinia inhibition (Venus reporter); AID 720580; Potency, µM (titrated, usually from 36.5 µM), actives largely listed as inhibitors; Vaccinia virus Venus reporter expression, fluorescence; 330,000 compounds, 0.46% hits; calls by dose curve; tested in A549 cells; note: nearly all actives have a fitted effect of over 30% in size
Marburg entry inh: Marburg virus entry inhibition. Marburg virus pseudotyped entry inhibition, cell reporter. 300,000 compounds, 1.8% hits. Potency, µM (titrated, usually from 37.8 µM), most hits filed as inhibitors; calls by dose curve; tested in HEK293 cells
LASV entry inh: blocks Lassa virus binding to or entry into cells; Lassa virus pseudotype entry inhibition, cell reporter; AID 540256; 300,000 compounds, 1.2% hits; Potency, µM (doses to about 37.9 µM), most hits filed as inhibitors; calls by dose curve; tested in HEK293 cells; note: nearly all actives have a fitted effect of over 50% in size
Hits are given with their value; . = inactive; ? = inconclusive; / = no result given; [ ] = another dose, or the depositor's remark.

SMILES	FMDV antiviral	VACV mCherry inh	HCMV antiviral	Vaccinia Venus	Marburg entry inh	LASV entry inh
CC(C)COc1ccc(C/C(N)=N/n2cnnc2)cc1	.	.	-94.3	.	1µM	?
O=C(NC(=S)N1CCN(CCO)CC1)C12CC3CC(CC(C3)C1)C2	.	.	-73	.	?	.
COc1ccc2cc(CNCc3nonc3C)c(N3CCCC(CO)C3)nc2c1 (stereo not given)	.	.	/	.	/	/
CC1=CC(C)(C)N(S(=O)(=O)c2ccc(C)cc2)c2ccc(C)cc21	/	.	-73.8	?	?	.
CCC(=O)N1CCN(c2ccc(NC(=O)COc3ccccc3[N+](=O)[O-])cc2)CC1	28µM	/	.	/	/	/
O=C1c2ccccc2C(=O)c2c1ccc1c(=O)n(-c3ccccc3)[nH]c21	.	.	-65	.	.	.
CCN(CC)S(=O)(=O)c1ccc(C(=O)Nc2nnc(COC)o2)cc1	.	/	-64	/	/	/
Cc1nc(-c2ccc(NC(=O)c3ccccc3C)cc2)cs1	.	?	.	?	?	?
CCOc1cc(C(=S)N2CCOCC2)ccc1OS(=O)(=O)c1ccc(NC(C)=O)cc1	/	.	-83	.	.	?
Cc1cc(C)n(-c2cc(N3CCN(C(=O)c4cccc(Br)c4)CC3)ccc2[N+](=O)[O-])n1	14µM	.	.	?	?	.
O=C(CCNC(=O)c1ccccc1Cl)Nc1nc(-c2ccc3ccccc3c2)cs1	?	/	?	/	?	.
c1csc(-c2nc(NCC3CCCO3)c3ccccc3n2)c1 (stereo not given)	.	.	.	.	10µM	.
O=C(Nc1ccc(N2CCN(C(=O)c3ccc(Cl)cc3)CC2)cc1)c1ccc([N+](=O)[O-])o1	?	.	-95.7	?	?	.
COc1ccc(N(C)S(=O)(=O)c2cccc(C(=O)OCC(=O)c3c(N)n(C)c(=O)n(C)c3=O)c2)cc1	22.4µM	.	?	.	?	?
Cc1ccc(-c2nnn(CC(=O)N(CC(=O)NCCC(C)C)c3ccc(F)cc3)n2)cc1	.	.[7.34 µM]	.	.[7.34 µM]	.	.
CCCN1C2CCCC1CC(NC(=O)c1ccccc1OC)C2 (stereo not given)	.	.	.	.	?	.
CCOc1ccc(S(=O)(=O)n2cnc3cc(C)c(C)cc32)cc1	?	?	-86	?	21µM	?
CCCCN(Cc1ccccc1)S(=O)(=O)c1cc(Br)cc2c1N(C(C)=O)C(C)C2 (stereo not given)	.	.	-64.7	.	?	?
O=C1CC(c2ccc(Cl)cc2)N=C(NC(=O)c2ccccc2)N1 (stereo not given)	.	.	.	.	/	.
CCOC(=O)C1C(=O)C=C(c2ccc(C)cc2)CC1c1ccc([N+](=O)[O-])cc1 (stereo not given)	.	.	-71	.	?	.
O=C(Cc1csc(NC(=O)Nc2cccc(Cl)c2)n1)NC1CCCC1	?	.	.	.	13µM	.
C[C@H]1[C@@H](NS(=O)(=O)c2ccc3ccccc3c2)CC[C@@]23CCCN2C(=O)CCC[C@@H]13	/	/	.	/	/	/
COc1cccc(NC(=O)COc2ccccc2C(=O)Nc2ccccc2)c1	/	.	/	.	/	/
COc1ccc2c(c1)CCc1c(C(=O)NCc3ccc(Cl)cc3)noc1-2	.	.	.	.	.	.
CCc1ccccc1NC(=O)Nc1cc(C(=O)NCc2cccc(F)c2)ccc1N1CCCC1	.	?	.	?	/	.
SMILES	FMDV antiviral	VACV mCherry inh	HCMV antiviral	Vaccinia Venus	Marburg entry inh	LASV entry inh
CC(=O)NCCc1ccc(S(=O)(=O)Nc2ccc3c(c2)OCCO3)cc1	.	.	-64	.	.	.
Cc1c(CC(=O)N2CCCCC2)c(=O)oc2cc(O)ccc12	.	.	.	.	.	.
O=C(C=Cc1ccccc1)c1cc(Br)ccc1O	?	.	.	.	.	?
O=C(Cc1ccc(Cl)cc1)Nc1ccc2oc(-c3ccc(F)cc3)nc2c1	.	.	.	.	/	.
CCCCCC1CC1C(=O)N/N=C/c1ccc(N(C)C)cc1 (stereo not given)	.	/	.	/	.	0.46µM
Cc1ccc(C)c(N2CCN(C(=O)CCS(=O)(=O)c3cc(Br)cc4c3N(C(=O)C3CC3)CC4)CC2)c1	.	.	.	.	?	.
O=C(Nc1ccccc1F)c1ccc(Cn2nc(N3CCN(c4ccccc4)CC3)ccc2=O)o1	.	?	?	.	/	?
CCS(=O)(=O)c1ccc(OC)c(Nc2ncc(-c3cccc(F)c3)o2)c1	/	/	/	/	/	.
O=S(=O)(c1cc(F)ccc1F)N1CCN(c2ncnc3ccccc23)CC1	10µM	/	?	/	/	/
COc1ccccc1Nc1nc(-c2sc(NC(=O)C(C)(C)C)nc2C)cs1	.	?	-87.6	.	/	/
CN(c1ccc(C(=O)N2CCCCCC2)cc1)S(=O)(=O)c1ccc(Cl)cc1	?	.	-73.8	.	.	?
Cc1ccccc1C(=O)N1CCc2c(cnc(C)c2CNC(=O)c2ccc3c(c2)OCO3)C1	.	.	/	.	/	/
COc1cc(/C=C(/C(=O)c2cccs2)c2nc3ccccc3[nH]2)cc(OC)c1O	14µM	/	-102	/	.	?
CCOC(=O)C1=C(O)/C(=C\c2cccs2)N=C1C	.	.	.	.	.	.
COc1cc2c(cc1OC)[C@@H]1O[C@](c3ccsc3)(C2)OC2=C1C(=O)CC(C)(C)C2	/	/	/	/	.	/
Cc1ccc(N2CC(NC(=O)c3ccccc3C(F)(F)F)CC2=O)cc1C (stereo not given)	.	.[7.34 µM]	.	.[7.34 µM]	/	.
CCOc1ccc(CCNC(=O)COC(=O)/C=C/c2ccccc2)cc1OCC	.	.	-86.8	.	.	.
N#Cc1ccc2c(c1)C[C@]1(CCCCN3C(=O)c4ccccc4C3=O)Oc3c(c(=O)oc4ccc(F)cc34)[C@@H]2O1	/	/	/	/	.	/
O=c1[nH]c2c(-c3nc(-c4ccc(Cl)cc4)cs3)c(O)cn2c2ccccc12	/	.	/	.	/	/
COc1ccc(-n2cc(-c3ccccc3)nc2SCC(=O)Nc2ccccc2)cc1Cl	.	.	.	.	/	?
CCC(C)NC(=O)CCc1nnc2ccc(N3CCC(C)CC3)nn12 (stereo not given)	.	.	-60.5	?	.	.
CCN1CCc2c(C#N)c(NCc3ccccc3)nc(N(CC)CC)c2C1	?	/	.	/	?	15µM
C#CCCCON=C1C[C@@H](O)[C@H](O)[C@H]2[C@@H]3C(=O)N(C[C@@H]4CCCO4)C(=O)[C@@H]3CC[C@@H]12	/	/	/	/	.	/
COc1ccc(N2CCN(C(=O)c3ccc4c(c3)NC(=O)C(CSCc3ccccc3F)N4)CC2)cc1 (stereo not given)	.	.	.	.	/	/
Cn1ncc2c(Nc3ccc(Br)cc3)nc(Nc3ccc(Br)cc3)nc21	?	?	.	?	?	.
SMILES	FMDV antiviral	VACV mCherry inh	HCMV antiviral	Vaccinia Venus	Marburg entry inh	LASV entry inh
O=[N+]([O-])c1c(C(Cl)Cl)nn(-c2ccccc2)c1N1CCCC1	/	?	.	?	.	.
COC(=O)C1=C(C)N(Cc2cccc(C(F)(F)F)c2)C(=NCc2ccc(OC)cc2)NC1c1cccc(C(F)(F)F)c1 (stereo not given)	/	/	-99	/	/	/
COc1ccc(NC(=O)C2C3C=CC4(O3)C2C(=O)N(CCN2CCCCC2)C4C(=O)NC2CCCC(C)C2C)cc1 (stereo not given)	.	.	.	.	5µM	.
COc1cccc(CNC(=O)CCn2c(=O)c3cccn3c3ccc(F)cc32)c1OC	.	.	.	.	/	.
O=S(=O)(c1ccc(OC(F)(F)F)cc1)N1CCN(c2nc(-c3ccccc3)nc3ccccc23)CC1	/	.	/	.	/	/
C[C@@H]1CN([C@@H](C)CO)C(=O)Cc2cc(NC(=O)Nc3ccc(F)cc3)ccc2O[C@@H]1CN(C)Cc1ccc(Cl)c(Cl)c1	?	?	.	11µM	/	/
N/C(Cc1ccc([N+](=O)[O-])cc1)=N\OC(=O)COc1ccccc1Cl	.	.	-102.0	.	.	.
CCCCCOCC1CC(C/C(C)=N/NC(N)=S)C(=O)O1 (stereo not given)	.	22µM	.	?	?	?
